The target of this assay is Torsin-1A (Homo sapiens) (UniProt O14656). Put plainly: small-molecule binders of mutant TOR1A in lysate, primary screen, cell lysate, small-molecule microarray, COS7 lysate, 635/667 nm fluorescence (AID 1150).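 Also: score pools 667 nm emission and signal to noise measuring lysate protein binding.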 The note with it: COS7 hTOR1A mutant lysate, 635 nm fluorescence, higher = more signal.
Chain of Torsin-1A (Homo sapiens) (O14656 whole entry, looked up): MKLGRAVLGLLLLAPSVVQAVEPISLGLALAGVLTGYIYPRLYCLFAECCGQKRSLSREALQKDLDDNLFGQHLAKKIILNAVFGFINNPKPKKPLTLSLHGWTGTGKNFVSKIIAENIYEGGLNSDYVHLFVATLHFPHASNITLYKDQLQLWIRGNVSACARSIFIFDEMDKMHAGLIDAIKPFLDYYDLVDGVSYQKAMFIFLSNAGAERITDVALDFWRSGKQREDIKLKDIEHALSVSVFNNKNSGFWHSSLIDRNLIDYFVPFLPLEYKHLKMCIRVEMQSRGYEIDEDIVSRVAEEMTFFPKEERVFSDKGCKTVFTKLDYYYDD
Consider `CC(C)[C@@H](OCc1ccccc1)[C@H](C)C=NOC[C@@H](O)COCc1ccco1`, for which the composite z-score was -0.491. Under `CC(C)(C)N1C(=O)[C@H]2[C@H]3[C@H](O)C=CC(=O)[C@@H]3CC[C@H]2C1=O` stands 0.252; under `CCOC(=O)[C@H](CC(C)C)NC(=O)CCC1CC(OC(=O)NCc2cccc3ccccc23)CC2(CCCC(COC(=O)NCCOC)O2)O1` (stereo partly specified), 0.753; under `Cc1ccc(S(=O)(=O)n2c3ccccc3c3nnc(C(=O)c4ccccc4)nc32)cc1`, -0.292. In the case of `CCN1C(=O)[C@H]2[C@H]3[C@H](O)[C@H](O)CC(=NOC[C@H]4O[C@H](c5ccccc5)C=C[C@@H]4Oc4ccc(OC)cc4)[C@@H]3CC[C@H]2C1=O`, the composite z-score was determined as 0.586.

In turn, `Cc1cc2c(c(=O)o1)[C@@H](O)[C@H]1O[C@H]1C2=O` returned a composite z-score of 0.253. With `C#CCCCON=C1C[C@@H](O)[C@@H](O)[C@@H]2[C@@H]3C(=O)N(c4cccc(Oc5ccccc5)c4)C(=O)[C@@H]3CC[C@H]12`, the composite z-score came to 0.855. Under `CC(CCN1CCc2nc(-c3ccccc3)c(-c3ccccc3)cc2C1)=NOC[C@@H](O)[C@H]1O[C@@H]2OC(C)(C)O[C@@H]2[C@H]1O` stands 0.587; under `CC(CCN1CCc2nc(-c3ccccc3)c(-c3ccccc3)cc2C1)=NOC[C@@H](O)COCc1ccco1`, 1.25. Under `CSCC[C@@H]1NC(=O)CC=C[C@@H](C)COC(=O)[C@@H](C)COC1=O` stands 2.1; under `CC(=O)Nc1ccc([C@@H]2N[C@H](C(=O)O)CC[C@H]2C)cc1`, 0.371; under `C#CCCCON=C1[C@H]2CCn3c(=O)n(-c4ccccc4)c(=O)n3[C@H]2[C@H](O)[C@@H]2O[C@H]12`, 1.27. Under `COC(=O)[C@@H]1CC[C@H](C)[C@@H](c2ccc(C)cc2)N1C(=O)c1ccc(C=NOC[C@@H](C)[C@H](OCc2ccccc2)C(C)C)cc1` stands 0.537; under `CCOC(=O)[C@H](Cc1ccccc1)NC(=O)CCC1CC(OC(=O)NCc2cccc3ccccc23)CC2(CCCC(COC(=O)NCCC(C)C)O2)O1` (stereo partly specified), -0.359; under `C=CC[C@@H]1C=C[C@H](ON=C2[C@H]3CCn4c(=O)n(-c5ccccc5)c(=O)n4[C@H]3[C@H](O)[C@@H]3O[C@H]23)[C@@H](CO)O1`, 0.369. The compound `CCOC(=O)[C@H](CC(C)C)NC(=O)CCC1CC(OC(=O)NCc2cccc3ccccc23)CC2(CCCC(COC(=O)NCCOc3ccccc3)O2)O1` (stereo partly specified) had a composite z-score of 0.117.

On to `C[C@@H](c1ccccc1)N1C(=O)[C@H]2[C@H]3[C@H](O)[C@H](O)CC(=NOCc4ccccc4)[C@H]3CC[C@H]2C1=O`, for which the composite z-score stood at 0.651.

In turn, `CCCNC(=O)OC[C@H]1O[C@H](CCON=C(C)CCN2CCc3nc(CC)c(CC)cc3C2)C=C[C@@H]1Oc1ccc(OC)cc1` came in with a composite z-score of 0.481.

The compound `CCCNC(=O)OC[C@H]1O[C@H](CCON=C(C)C)C=C[C@@H]1Oc1ccc(OC)cc1` gave a composite z-score of -0.0963.

Turning to `CC(=O)O[C@H]1C2=CO[C@H](C)[C@H]3[C@H]4C5=C([C@H](O)[C@H]6O[C@H]6C5=O)[C@H](OC4C)[C@@]23C(=O)[C@@H]2O[C@@H]21` (stereo partly specified), the composite z-score is -0.279.

`C=CC[C@@H]1C=C[C@H](ON=C[C@@H](C)[C@H](OCc2ccccc2)C(C)C)[C@@H](CO)O1` returned a composite z-score of -0.396.

Take `COC(=O)CC=C[C@@H](C)[C@@H](C=NOC(C)CN1CCCc2nc(C)c(C)cc21)OC` (stereo partly specified): the composite z-score was found to be 0.0852. On to `CC(CCN1CCCCc2nc(C)c(C)cc21)=NOC[C@@H](C)[C@H](OCc1ccccc1)C(C)C`, for which the composite z-score is -1.49.

For `CON=C(C)CCC(=O)OC[C@H]1O[C@H](c2ccccc2)C=C[C@@H]1Oc1ccc(OC)cc1`, the composite z-score was -0.013. Under `CON=CC[C@@H]1C=C[C@H](OC(C)=O)[C@@H](COC(C)=O)O1` stands 0.592; under `Cn1c(=O)n2n(c1=O)[C@H]1[C@H](O)[C@@H]3O[C@@H]3C(=O)[C@H]1CC2`, 0.198; under `COc1ccc(COC(=O)NN=C2C[C@@H](O)[C@@H](O)[C@@H]3[C@@H]4C(=O)N(Cc5ccccc5)C(=O)[C@@H]4CC[C@H]23)cc1`, -0.186.

`C#CCCCON=C1C[C@@H](O)[C@@H](O)[C@@H]2[C@@H]3C(=O)N(C(C)(C)C)C(=O)[C@@H]3CC[C@@H]12` displayed a composite z-score of 0.348. Under `C[C@@H](c1ccccc1)N1C(=O)[C@H]2[C@H]3[C@H](O)[C@H](O)CC(=NO[C@@H]4O[C@H](CO)[C@@H](O)[C@H](O)[C@H]4O)[C@H]3CC[C@H]2C1=O` stands 0.249. For the compound `CCOC(=O)CCN1C(=O)[C@H]2[C@H]3[C@H](O)[C@H](O)CC(=NOCc4ccccc4)[C@H]3CC[C@H]2C1=O`, the composite z-score was -0.522.

In turn, `CO[C@H]1COC(=O)[C@@H](C)COC(=O)[C@H](COCc2ccccc2)NC(=O)CC=C[C@H]1C` came in with a composite z-score of 0.491. Under `COc1cccc([C@H]2Oc3ccc(OC)cc3C(=NO[C@@H]3O[C@H](COC(C)=O)[C@@H](OC(C)=O)[C@H](OC(C)=O)[C@H]3OC(C)=O)[C@@H]2O)c1` stands 0.461; under `CCOC(=O)[C@H](CC(C)C)NC(=O)CCC1CC(OC(=O)NCc2ccc3c(c2)OCO3)CC2(CCCC(COC(=O)NCc3cccc(C(F)(F)F)c3)O2)O1` (stereo partly specified), -0.272. Under `CCN1C(=O)[C@H]2[C@H]3[C@H](O)[C@H](O)CC(=NOCC(C)C)[C@@H]3CC[C@H]2C1=O` stands 0.634; under `COC(=O)[C@H](C)NC(=O)CCC1CC(OC(=O)NCCc2ccc(F)cc2)CC2(CCCC(COC(=O)NCCC(C)C)O2)O1` (stereo partly specified), -0.0067. On to `C=CC[C@@H]1C=C[C@H](ON=C(C)CCN2CCc3nc(-c4ccccc4)c(-c4ccccc4)cc3C2)[C@@H](CO)O1`, for which the composite z-score amounted to 0.415.

The values are drawn from PubChem BioAssay.
